Bioassay records: PubChem, National Center for Advancing Translational Sciences (NCATS)
IL-1B inflam inh: blocks inflammasome-driven IL-1 beta release | AID 743279 | 4.7% of 360,000 active | activity change, % at 57.5 µM | THP-1 LPS/ATP IL-1B secretion, AlphaLISA, 16 h; hits give low values; in the data active = activity change below about -50%; inconclusive = mostly about -30% to -49%; also: % is scaled to controls: 0 for no effect and ±100 for the full control effect
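Secreted IL-1B measured by AlphaLISA bead assay after 16 h compound exposure of THP-1 cells; compounds (final up to 57.5 uM) added 1 h before LPS (250 ng/mL) and ATP (1.25 mM) stimulation; lower signal means less secretion.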
Vif-APOBEC3F blk: blocks the Vif interaction with APOBEC3F; HeLa A3F-eYFP + Vif (tagged APOBEC3F with the HIV-1 protein that degrades it), YFP fluorescence increase; Potency, µM (top dose mostly 46.1 µM), for the others: at the top dose activity, negative = active; 0.2% of 390,000 active; also: potency is read from the fitted curve at half-maximal effect; % of control where 0% means no effect; nearly all actives have a fitted effect of over 65% in size
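Fluorescence increase (Ex 488/Em 500-530) after overnight compound treatment at 37 deg C flags inhibition of Vif-driven A3F-eYFP loss in stable HeLa A3F-eYFP/Vif cells seeded overnight beforehand.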
Giardia killer: Giardia lamblia killing; AID 540267; Giardia lamblia trophozoite viability; 0.15% of 340,000 active; activity change, % at 7.66 µM, hits read low; in the data active = activity change below about -80%; inconclusive = between about -30% and that limit;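 also: parasites exposed to compound for two days anaerobically before the ATP read; % is scaled to controls: 0 for no effect and ±100 for the full control effect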
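Luminescence from cellular ATP indicates surviving trophozoites (100 cells/well) following 48 hrs anaerobic compound treatment at 37 deg C; signal develops 15-30 min at room temperature.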
MCF10A rerep: inducers of DNA re-replication in MCF 10A breast cells. MCF 10A DNA re-replication, Hoechst nuclear intensity, 48 h. Potency, µM (titrated, usually from 46.1 µM), for the others: at the highest dose activity, positive = re-replication, most hits filed as activators. 2.9% of 350,000 active; also: potency is read from the fitted curve at half-maximal effect; % of control where 0% means no effect; nearly all actives have a fitted effect of over 50% in size
SW480 rereplic: induces DNA re-replication in SW480 colon adenocarcinoma cells | SW480 DNA re-replication, Hoechst DNA content imaging, 48 h | Potency, µM (titrated, usually from 46.1 µM), for the others: at the highest dose re-replication activation, most hits filed as activators | 1.8% of 340,000 active | AID 624297; also: potency is read from the fitted curve at half-maximal effect; % of control where 0% means no effect; nearly all actives have a fitted effect of over 55% in size
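Per well, 250 cells were exposed to pinned compound for 48 hr. Nuclear DNA was visualised with Hoechst (40 min, 37 C) and total object intensity recorded by fluorescence scanning.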
Vif-APOBEC3G blk: blocks the Vif interaction with human APOBEC3G. 0.076% of 410,000 active. HeLa A3G-eYFP + Vif (tagged APOBEC3G with the HIV-1 protein that degrades it), YFP fluorescence, overnight. Q9HC16. Potency, µM (top dose mostly 46.1 µM), inactives show at the top dose activity, negative = active, hits mostly inhibitors; also: potency is read from the fitted curve at half-maximal effect; % is scaled to controls: 0 for no effect and ±100 for the full control effect; nearly all actives have a fitted effect of over 60% in size
Target sequence (Q9HC16 whole entry, looked up): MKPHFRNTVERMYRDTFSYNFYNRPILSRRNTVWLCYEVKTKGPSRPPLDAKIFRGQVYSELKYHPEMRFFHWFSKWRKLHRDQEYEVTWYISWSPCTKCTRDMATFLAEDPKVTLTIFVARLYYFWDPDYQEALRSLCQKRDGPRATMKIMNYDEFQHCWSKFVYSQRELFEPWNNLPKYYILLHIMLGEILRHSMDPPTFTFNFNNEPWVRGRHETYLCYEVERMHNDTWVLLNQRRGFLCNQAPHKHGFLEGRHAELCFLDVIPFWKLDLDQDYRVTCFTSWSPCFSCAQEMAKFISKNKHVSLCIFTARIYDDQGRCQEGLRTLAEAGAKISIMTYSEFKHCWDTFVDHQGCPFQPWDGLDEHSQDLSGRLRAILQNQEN
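Read-out is eYFP fluorescence (Ex 488/Em 500-530) from Vif-expressing HeLa A3G-eYFP cells; more signal means A3G escaped Vif-mediated degradation. Cells plated overnight, compound pinned in, incubated overnight at 37 deg C.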
* marks the source's active call; other numbers are inactive results; u = inconclusive; x = not tested or not shown; [ ] = dose if it differs, or a comment. Rows were chosen to be rich in hits. Some 6.9% of all compounds tested hit in one or more screens of this group. Unless noted, calls follow the shape of the dose curve; as a rule, active = well fitted curve in the direction sought with a large enough effect; inconclusive = small, poorly fitted or top-dose-only effect, or another doubt; inactive = no such curve, though single readings can be large; an effect the other way counts as inactive or inconclusive.

SMILES	IL-1B inflam inh	Vif-APOBEC3F blk	Giardia killer	MCF10A rerep	SW480 rereplic	Vif-APOBEC3G blk
CCCCNC(=S)N1CCn2cccc2C1c1ccccc1 (configuration not stated)	2	15%	1	u	u	1%
COc1ccc(S(=O)(=O)NCc2ccccn2)cc1NC(=O)c1ccccc1F	33	7%	-14	13µM*	5.8µM*	u
Cc1cccc(C)c1N=Cc1c(O)n(-c2nccs2)c(=O)c2ccccc12	-50*	1%	6	3%	1%	-8%
CN(NC1OC(=O)c2ccccc21)c1ccc(Cl)cc1[N+](=O)[O-] (configuration not stated)	9	2%	2	12%	-12%	-3%
Cc1ccc2c(Sc3ccc(Cl)cc3)c(C(=O)N3CCCCC3)[nH]c2c1	x	-5%	x	x	x	1%
CCn1c(SCC(=O)N2CCC(C)CC2)nnc1-c1ccccc1O	x	-5%	x	x	x	-7%
Cn1c(-c2ccc(F)cc2)cnc1NCc1cc2c(cc1[N+](=O)[O-])OCO2	-64*	1%	-6	16%	-5%	-2%
CN1CCN(C(=O)c2ccc(Cl)c(S(=O)(=O)N3CCCCC3)c2)CC1	23	-2%	8	-2%	4%	5%
CN1CCN(C(=O)C2=C[C@@H](c3coc4ccccc4c3=O)C[C@@H](OCc3ccc(CO)cc3)O2)CC1	12	-3%	-6	-11%	-12%	-1%
COc1cccc(C(=O)NCCc2csc3nc(-c4ccccc4F)nn23)c1OC	x	-3%	x	x	x	2%
CCC(C)(C)n1nnnc1CN1CCN(c2nc3cc(OC)ccc3cc2C#N)CC1	-56*	1%	0	u	11%	6%
COc1cccc(NC2c3ccccc3C(=O)N2Cc2ccccc2Cl)c1 (configuration not stated)	-8	-19%	16	u	21µM*	-5%
COc1ccc(CNC(=O)c2cnn(-c3ccccc3)c2-n2cccc2)cc1OC	x	-5%	x	x	x	1%
CCOC(=O)Cn1nnnc1CN(Cc1ccc(OC)cc1)Cc1cc2cc(CC)ccc2[nH]c1=O	-89*	0%	-1	-1%	1%	4%
Cc1c(Cl)cccc1-c1ccc(CNCCSc2nnnn2-c2ccccc2)o1	x	-5%	x	x	x	3%
Cc1cccc(N2CCN(S(=O)(=O)c3ccc(-c4cnc(C5CC5)o4)cc3)CC2)c1C	x	2%	x	x	x	6%
S=C(Nc1ccccc1Cl)N(Cc1ccccc1)Cc1ccccn1	-52*	-1%	-1	16%	14%	-8%
CN(C)CCNc1oc(-c2ccc(COc3ccc(Cl)cc3)o2)nc1C#N	x	-12%	x	x	x	4%
CN1c2ccccc2-c2nc(SCC(=O)Nc3ccccc3C(F)(F)F)ncc2S1(=O)=O	x	3%	x	x	x	-7%
CCc1nc2c(OCc3ccc(C(F)(F)F)cc3)cccn2c1N(C)C(=O)c1ccc(C)cc1	-76*	x	x	x	x	-13%
O=C1C(=O)c2ccccc2C(O)=C1c1cccc([N+](=O)[O-])c1	x	-26%	-10	15%	23µM*	-2%
O=C(COc1ccc2ccccc2c1)Nc1ccc(Cc2ccncc2)cc1	18	-3%	-8	13%	-4%	0%
O=C(/C=C/c1ccc(S(=O)(=O)N2CCOCC2)cc1)Nc1cc(F)ccc1F	-55*	-9%	3	u	-9%	0%
C[N+]1(CC(=O)c2cccc([N+](=O)[O-])c2)CCOCC1	x	x	x	x	x	2%
Cc1cccc(N=C2NN=C(c3ccccc3F)CS2)c1C	-4	0%	-8	9%	23%	7%
SMILES	IL-1B inflam inh	Vif-APOBEC3F blk	Giardia killer	MCF10A rerep	SW480 rereplic	Vif-APOBEC3G blk
CCOC(=O)c1sc(N2C(=O)c3oc4ccc(F)cc4c(=O)c3C2c2ccc(C)cc2)nc1C (configuration not stated)	x	x	x	x	x	-5%
CN1CCN(C2=Cc3ccccc3Sc3cc(F)ccc32)CC1	u	-3%	-1	-2%	-6%	-1%
COc1cc2oc(=O)c(CC(=O)NCCc3ccccc3)c(C)c2cc1Cl	x	-5%	x	x	x	-6%
Cc1ccc(OCC(=O)N2CCN(c3nnc(-c4ccccc4)c4ccccc34)CC2)cc1	-73*	-1%	-5	u	u	-2%
Cc1cc(C)n(NC(=S)NC2CCCC2)c(=O)c1C#N	-1	4%	-7	23µM*	u	-1%
CCOC(=O)C1=NS(=O)(=O)NC(C)=C1	19	4%	9	0%	-2%	3%
CCC(C)NC(=O)/C=C1\Sc2ccccc2NC1=O (configuration not stated)	-61*	0%	-20	0%	-4%	-1%
CC(C)n1ncc2c(C(=O)N3CCN(c4ccc(F)cc4)CC3)cc(-c3ccccc3)nc21	-58*	2%	14	9%	7%	3%
N#Cc1cc(NC(=O)c2ccc(Cl)cc2)ccc1Sc1ccccc1	-61*	x	x	x	x	-14%
CC(C)c1nc(SCC(=O)Nc2nc3c(s2)CCCC3)c2ccccc2n1	-63*	2%	-14	u	u	-11%
CCCCn1c(=N)c(S(=O)(=O)c2ccc(C)cc2)cc2c(=O)n3cc(C)ccc3nc21	x	3%	x	x	x	-3%
O=C(NCc1ccc2c(c1)OCO2)c1cc([N+](=O)[O-])ccc1N1CCCCC1	13	2%	4	2.6µM*	5.8µM*	u
CCOCCCNC(=O)c1ccc2c(c1)N=C(CC)c1cc(Br)ccc1S2	-11	-23%	5	u	1.8µM*	-23%
CCc1nnc(SC(CC)C(=O)Nc2ccc(OC)c(Cl)c2)c2cc3occc3n12 (configuration not stated)	x	5%	x	x	x	-1%
COc1cc(OC)cc(C(=O)NCc2ccc3[nH]c(C)cc3c2)c1	-16	5%	12	0.65µM*	4%	-3%
CCCc1nc(SCC(=O)N2CCc3ccccc3C2)c2ccccc2n1	-72*	6%	1	u	u	-15%
CCC(CC)C(=O)Nc1nnc(SCc2cc(=O)c3ccccc3[nH]2)s1	x	-1%	x	x	x	2%
CCOC(=O)C(C)Sc1nnc2c3ccccc3n(C)c2n1 (configuration not stated)	56	0%	-1	1.8µM*	-8%	-1%
Cc1cc(C)cc(NC(=O)c2ccc(CSc3nnnn3C)cc2)c1	-53*	0%	-2	u	-3%[9.22 µM]	5%
